According to PubChem BioAssay (EPA / NIEHS):
Records with an inconclusive call do not appear. Active and inactive are the calls of the source. How the source made its calls, unless noted: active means hit-call score of the fitted dose curve at least 0.9, where 1 is the maximum; inactive means score below 0.9.

Columns and labels:
[1] = UKN4_HCS_LUHMES_neurite_outgrowth: University of Konstanz (UKN) Leist Lab Neurite Outgrowth Assay in human LUHMES cells (UKN4) (AID 2284206); details: actives raise or lower the signal
Method in brief: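 Read-out: calcein-AM neurite area by high-content fluorescence imaging, with Hoechst H-33342 viability counterstain, after 24 h chemical exposure of day-2 differentiated LUHMES cells. Activity fitted bidirectionally against DMSO baseline.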

[2] = IUF_NPC1b_proliferation_BrdU_72hr: Leibniz Research Institute for Environmental Medicine (IUF) 72-hour Neural Progenitor Cell Bromodeoxyuridine (BrdU) Proliferation Assay (NPC1b) (AID 2284207)
Method in brief: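 Neural progenitor spheres of human fetal origin are treated for three days; BrdU added for the last 16 h is quantified by luminescence ELISA, with DMSO as baseline and EGF/FGF omission as positive control.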

[3] = IUF_NPC1a_proliferation_area_72hr: Leibniz Research Institute for Environmental Medicine (IUF) 72-hour Neural Progenitor Cell Proliferation Area Assay (NPC1a) (AID 2284208)
Method in brief: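 Proliferation is scored as sphere area gain in primary human fetal neural progenitors treated for 72 h in EGF/FGF-containing medium. Viability, LDH and BrdU readouts come from the same wells.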

[4] = IUF_NPC1_viability_72hr: Viability Assessment at 72 hours in the Leibniz Research Institute for Environmental Medicine (IUF) Neural Progenitor Cell Proliferation Assay (NPC1) (AID 2284209)
Method in brief: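 Alamar blue fluorescence (RFU) after 72 h exposure, normalized to DMSO baseline. hNPC spheres from GW 16-19 fetal cortex, single sphere per well in growth-factor medium; no compound renewal.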

[5] = CCTE_Mundy_HCI_Cortical_Synap_Neur_Matur_NeuriteSpotCountPerNeuriteLength: CCTE's Synaptogenesis and Neurite Maturation Assay in rat cortical cells for Neurite Spot Count per Neurite Length, Mundy Lab (AID 2284210)
Method in brief: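 Neurite-associated synapse density (synaptophysin puncta per unit neurite length) is measured by fluorescence high-content imaging in rat cortical cultures treated from DIV 7 and fixed at DIV 12, with DMSO as negative control.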

[6] = CCTE_Mundy_HCI_Cortical_NOG_NeuriteLength: CCTE's Neurite Outgrowth Assay in rat cortical cells for Neurite Length, Mundy Lab (AID 2284213);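 further: neurites imaged about 48 to 50 h after chemical exposure began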
Method in brief: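 First, rat primary cortical cells were plated and, 2 h later, given test chemical as a 1/10 dilution. Finally, βIII-tubulin immunostaining enabled automated imaging of neurite length.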

[7] = CCTE_Mundy_HCI_Cortical_Synap_Neur_Matur_NeuriteSpotCountPerNeuron: CCTE's Synaptogenesis and Neurite Maturation Assay in rat cortical cells for Neurite Spot Count per Neuron Count, Mundy Lab (AID 2284215)
Method in brief: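 Synapse density is scored as synaptophysin spots along neurites per neuron in fixed rat cortical neurons, measured at DIV 12 after chemical dosing at DIV 7. DMSO is the negative control and activity baseline.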

[8] = CCTE_Mundy_HCI_Cortical_Synap_Neur_Matur_SynapseCount: CCTE's Synaptogenesis and Neurite Maturation Assay in rat cortical cells for Synapse Count, Mundy Lab (AID 2284218)
Method in brief: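 Read-out: synapse number per neuron, automated high-content imaging of fixed cells immunostained for MAP2 and synaptophysin plus Hoechst nuclei. Rat primary cortical cultures, AraC at DIV 5, chemical dosing DIV 7–12. Positive-direction fit relative to DMSO.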

[9] = CCTE_Mundy_HCI_hN2_NOG_NeuriteCount: CCTE's Neurite Outgrowth Assay in human hN2 cells for Neurite Count, Mundy Lab (AID 2284219; active means hit-call score of the fitted dose curve at least 0.9, where 1 is the maximum)
Method in brief: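 In this morphology assay, hNP1-derived neurons received test chemical 2 h post-plating and were fixed two days later in warm paraformaldehyde/sucrose containing Hoechst 33342. Neurites, labelled by rabbit anti-βIII-tubulin (1:800) and Alexa Fluor-488 (1:500), were counted automatically.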

[10] = CCTE_Mundy_HCI_hN2_NOG_NeuriteLength: CCTE's Neurite Outgrowth Assay in human hN2 cells for Neurite Length, Mundy Lab (AID 2284220; active means hit-call score of the fitted dose curve at least 0.9, where 1 is the maximum)
Method in brief: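 Using βIII-tubulin immunofluorescence and Hoechst nuclear counterstain, this component quantifies neurite length in hNP1-derived neurons.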

[11] = CCTE_Mundy_HCI_hN2_NOG_NeuronCount: CCTE's Neurite Outgrowth Assay in human hN2 cells for Neuron Count, Mundy Lab (AID 2284221; active means hit-call score of the fitted dose curve at least 0.9, where 1 is the maximum)
Method in brief: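 Read-out is the number of betaIII-tubulin-positive neurons imaged by automated high-content analysis, with DMSO as negative control.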

[12] = CCTE_Mundy_HCI_Cortical_Synap_Neur_Matur_CellBodySpotCount: CCTE's Synaptogenesis and Neurite Maturation Assay in rat cortical cells for Cell Body Spot Count, Mundy Lab (AID 2284223)
Method in brief: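 Synapse number at neuronal cell bodies was quantified as synaptophysin puncta per neuron in rat cortical cultures exposed from DIV 7 to DIV 12. Values were normalised to DMSO.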

[13] = UKN4_HCS_LUHMES_cell_viability: Viability Assessment in the University of Konstanz (UKN) Leist Lab Neurite Outgrowth Assay in human LUHMES cells (UKN4) (AID 2284232)
Method in brief: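 Day-2 differentiated LUHMES, 30000 cells/well, dosed ~30 min–2 h post-seeding; 24 h treatment incl. staining; Hoechst H-33342 + calcein-AM at 23.5 h; HCS imaging; DMSO-normalized, bidirectional fit.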

[14] = UKN2_HCS_IMR90_cell_viability: Viability Assessment in the University of Konstanz (UKN) Leist Lab Neural Crest Cell Migration Assay in human induced IMR90 Pluripotent Stem Cells (UKN2) (AID 2284233);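 further: viability of neural crest cells differentiated from IMR90 iPSC measured by calcein-AM fluorescence imaging; cells exposed to compound for 24 h after a 24 h migration phase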
Method in brief: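 cMINC format, iPSC-derived neural crest (IMR90); 24 h migration (EGF/FGF, N2-S), then 24 h toxicant. Calcein-AM/H-33342 stain 30 min; fluorescence intensity by HCS; DMSO-normalised, bidirectional fitting.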

[15] = CCTE_Mundy_HCI_Cortical_NOG_NeuronCount: CCTE's Neurite Outgrowth Assay in rat cortical cells for Neuron Count, Mundy Lab (AID 2284236; active means hit-call score of the fitted dose curve at least 0.9, where 1 is the maximum;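 further: neurons counted by imaging betaIII-tubulin and Hoechst stained cortical cells; cells exposed to compound for about 48 hours before fixation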)
Method in brief: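 Read-out: neuron number by high-content imaging of betaIII-tubulin (Alexa Fluor-488) and Hoechst-labelled rat primary cortical cells.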

[16] = CCTE_Mundy_HCI_hNP1_Casp3_7: CCTE's Caspase-Glo 3/7 Assay in human neuroprogenitor cells for Apoptosis, Mundy Lab (AID 2284240)
Method in brief: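 Neuroepithelial-lineage stem cells from WA09 embryonic cells were treated with chemicals after 40–44 h of culture. Twenty-four hours later, caspase-3/7 activation was detected luminescently after a 30 min room-temperature reagent step, with DMSO as baseline.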

[17] = CCTE_Mundy_HCI_Cortical_Synap_Neur_Matur_NeuronCount: CCTE's Synaptogenesis and Neurite Maturation Assay in rat cortical cells for Neuron Count, Mundy Lab (AID 2284242; active means hit-call score of the fitted dose curve at least 0.9, where 1 is the maximum)
Method in brief: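 Rat cortical cultures; AraC DIV 5; chemical dosing + media change DIV 7 to DIV 12 (288.33 h readout). Fix, Hoechst, anti-MAP2/anti-synaptophysin immunostain; HCI neuron count vs DMSO baseline.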

[18] = IUF_NPC2c_oligodendrocyte_migration_120hr: Leibniz Research Institute for Environmental Medicine (IUF) 120-hour Neural Progenitor Cell Migration Assay for Oligodendrocyte Migration (NPC2c) (AID 2284297);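 further: O4-positive oligodendrocyte migration distance divided by radial glia migration distance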
Method in brief: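 Primary hNPC spheres migrating on extracellular matrix, exposed five days to a 7-point dilution series with solvent control. Oligodendrocyte migration was scored by high-content imaging of O4 immunostaining and expressed relative to radial glia distance.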

[19] = IUF_NPC2a_radial_glia_migration_120hr: Leibniz Research Institute for Environmental Medicine (IUF) 120-hour Neural Progenitor Cell Migration Assay for Radial Glia Migration (NPC2a) (AID 2284298)
Method in brief: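 In this multiplexed test, fetal hNPC spheres migrate radially on poly-D-lysine/laminin in N2 medium (37C, 5% CO2, pH 7.2-7.6) under continuous compound exposure over five days. Migration is scored at 120 h from automated Hoechst nuclear imaging.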

[20] = IUF_NPC2a_radial_glia_migration_72hr: Leibniz Research Institute for Environmental Medicine (IUF) 72-hour Neural Progenitor Cell Migration Assay for Radial Glia Migration (NPC2a) (AID 2284299)
Method in brief: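 Readout: mean of four manual brightfield measurements of radial glia migration distance (um) at 72 h. hNPC spheres (0.3 mm) exposed to 7 compound concentrations plus solvent control on PDL/laminin, 37C, 5% CO2; activity fitted relative to DMSO.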

[21] = IUF_NPC3_neuronal_differentiation_120hr: Leibniz Research Institute for Environmental Medicine (IUF) 120-hour Neuronal Differentiation Assay (NPC3) (AID 2284301)
Method in brief: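 Neuronal differentiation of primary human neural progenitors measured by high-content imaging: percent TUBB3+ of Hoechst+ nuclei within migrated area at 120 h, seven-point serial dilution plus solvent control, gain or loss relative to DMSO.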

[22] = IUF_NPC4_neurite_length_120hr: Leibniz Research Institute for Environmental Medicine (IUF) 120-hour Neuronal Morphology Assay for Neurite Length (NPC4) (AID 2284302)
Method in brief: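 Neurons from differentiating human fetal neural progenitor spheres are scored for average neurite length after five days of compound exposure. Fitting uses DMSO as negative control.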

[23] = IUF_NPC5_oligodendrocyte_differentiation_120hr: Leibniz Research Institute for Environmental Medicine (IUF) 120-hour Oligodendrocyte Differentiation Assay (NPC5) (AID 2284304; active means hit-call score of the fitted dose curve at least 0.9, where 1 is the maximum;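 further: primary human fetal neural progenitor spheres plated to migrate and differentiate; share of O4-positive cells among Hoechst nuclei found by CNN image analysis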)
Method in brief: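 Human primary NPC neurospheres migrating and differentiating on laminin for 120 h under continuous compound exposure (serial dilution, solvent control). Endpoint: percent O4+ oligodendrocytes among Hoechst nuclei, detected by CNN image analysis, with DMSO as negative control.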

[24] = IUF_NPC2-5_cytotoxicity_72hr: Cytotoxicity Assessment at 72 hours in the Leibniz Research Institute for Environmental Medicine (IUF) Neural Progenitor Cell Migration and Differentiation Assay for Cytotoxicity (NPC2-5) (AID 2284306; active means hit-call score of the fitted dose curve at least 0.9, where 1 is the maximum;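 further: LDH release into supernatant measured by resorufin fluorescence marking membrane damage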)
Method in brief: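 Primary human neural progenitor spheres migrate and differentiate on laminin. Compound is present from the start of differentiation, with DMSO kept at or below 0.1%. At 72 h, supernatant LDH is quantified fluorometrically, with values fitted in the positive direction.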

[25] = IUF_NPC2-5_cytotoxicity_120hr: Cytotoxicity Assessment at 120 hours in the Leibniz Research Institute for Environmental Medicine (IUF) Neural Progenitor Cell Migration and Differentiation Assay (NPC2-5) (AID 2284307; active means hit-call score of the fitted dose curve at least 0.9, where 1 is the maximum;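 further: LDH released into supernatant as membrane damage marker via resorufin fluorescence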)
Method in brief: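 Fluorescence (RFU) from LDH-driven resazurin reduction in medium supernatants measured loss of membrane integrity after 120 h of compound exposure of differentiating primary human neural progenitor spheres on an extracellular matrix.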

[26] = IUF_NPC2-5_cell_number_120hr: Cell Number Assessment at 120 hours in the Leibniz Research Institute for Environmental Medicine (IUF) Neural Progenitor Cell Migration and Differentiation Assay (NPC2-5) (AID 2284308);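 further: count of Hoechst-stained nuclei in migration zone around plated human neural progenitor spheres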
Method in brief: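 Cell number is taken as all Hoechst-positive nuclei detected in the area into which cells migrate out of the sphere, scored at 120 h and referenced to DMSO solvent control, which was kept at no more than 0.1%.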

[27] = IUF_NPC2-5_viability_120hr: Viability Assessment at 120 hours in the Leibniz Research Institute for Environmental Medicine (IUF) Neural Progenitor Cell Migration and Differentiation Assay (NPC2-5) (AID 2284312)
Method in brief: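 Human fetal (GW 16-19) neural progenitor spheres of 0.3 mm were plated on poly-D-lysine/laminin in N2 differentiation medium and exposed from day 0 for 120 h, with half-medium refresh at day 3. Viability was read as alamar blue resazurin-to-resorufin fluorescence against DMSO.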

[28] = IUF_NPC1_cytotoxicity_72hr: Cytotoxicity Assessment at 72 hours in the Leibniz Research Institute for Environmental Medicine (IUF) Neural Progenitor Cell Proliferation Assay (NPC1) (AID 2284332; active means hit-call score of the fitted dose curve at least 0.9, where 1 is the maximum;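 further: rising LDH signal means more cytotoxicity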)
Method in brief: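 LDH in supernatant, resazurin→resorufin fluorescence (RFU), 72 h exposure, no re-dosing. Cells: primary hNPC spheres, one per well, EGF+FGF medium, 37C/5% CO2, pH 7.2-7.6. Fit: positive direction vs baseline and dynamic range.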

Measured: AC50

C[C@@H]1C[C@H]2[C@@H]3CCC4=CC(=O)C=C[C@]4(C)[C@@]3(F)[C@@H](O)C[C@]2(C)[C@@]1(O)C(=O)CO
inactive: [1] | [3] | [4] | [5] | [7] | [8] | [9] | [10] | [11] | [12] | [13] | [14] | [15] | [16] | [17] | [18] | [19] | [20] | [21] | [22] | [23] | [24] | [26] | [27] | [28]
active: [2] 90.1 nM | [6] 21.1 µM | [25] 24 nM
